Measurements published in the supplement of paper PMC6555819.

Key:
Assay in all cases: PBM binding z-score (relative to random genomic background probes); higher = stronger binding; sequences stand for … in GC…GCGATTGACAGCGTAGAATGAAGG
[1] = test system: FXR:RXRa (NR concentration 270 nM, RXRa partner concentration 90 nM)
Summary of the method: (§1)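 Ligand-free nuclear receptor dimers were bound for 1 h to custom Agilent 4×180K protein-binding microarrays. Detection used antibodies against each partner (one per run). Binding z-scores rest on regression-normalized fluorescence, with random background probes as the reference.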

[2] = test system: LXRa:RXRa (NR concentration 270 nM, RXRa partner concentration 90 nM)
Summary of the method: as §1

[3] = test system: LXRa homodimer (NR concentration 270 nM)
Summary of the method: as §1

[4] = test system: LXRb:RXRa (NR concentration 270 nM, RXRa partner concentration 90 nM)
Summary of the method: as §1

[5] = test system: LXRb homodimer (NR concentration 270 nM)
Summary of the method: as §1

[6] = test system: PPARa:RXRa (NR concentration 270 nM, RXRa partner concentration 90 nM)
Summary of the method: as §1

[7] = test system: PPARg:RXRa (NR concentration 180 nM, RXRa partner concentration 90 nM)
Summary of the method: as §1

[8] = test system: PPARg:RXRa 270nM:90nM, anti-RXR (NR concentration 270 nM, RXRa partner concentration 90 nM)
Summary of the method: as §1

[9] = test system: PPARg:RXRa 30nM:10nM, anti-RXR (NR concentration 30 nM, RXRa partner concentration 10 nM)
Summary of the method: as §1

[10] = test system: PPARg:RXRa 90nM:30nM, anti-RXR (NR concentration 90 nM, RXRa partner concentration 30 nM)
Summary of the method: as §1

Sequence	PBM binding z-score [1]	PBM binding z-score [2]	PBM binding z-score [3]	PBM binding z-score [4]	PBM binding z-score [5]	PBM binding z-score [6]	PBM binding z-score [7]	PBM binding z-score [8]	PBM binding z-score [9]	PBM binding z-score [10]
CGTTCAAGGTCAATGCTAGGTCAGTGAAAGCATT	7.47	5.78	2.89	4.36	1.24	5.27	4.81	5.15	1.88	3.91
CCTATTAGTTGACCAGAAGGGCAACCGAAGCTCG	0.545	0.559	0.36	0.332	0.735	0.431	0.395	0.467	-0.116	0.177
GCTCGGAGCACAAGGTCAGAGCTTTGTCCGTAGA	1.22	1.42	-0.454	0.993	-1.38	2.34	0.273	1.03	-0.387	0.2
GCAGACAGGTGAAACGCGGGTAACTCAGGGTGGC	0.0652	0.351	-0.771	-0.193	-1.11	0.839	0.342	-0.106	-0.712	-0.458
ACTAGCAGGCCCAGGGTCACTCAAGATTAGTCCG	1.28	1.58	-0.164	1.69	-0.913	2.27	1.36	2.3	0.49	1.68
TCTAGTTGGTCACGGAGGTCAAACACGACGGGTA	4.19	4.67	4.58	4.25	1.38	4.39	3.25	4.13	3.76	4.08
CAAACTAGGTCAAGAGGTCAAAGCCCGCTTCCCG	7.07	6.28	5.68	5.4	1.5	6.76	10.1	8.55	7.71	8.87
CGAATTAGGTCAGAACAGGACAGTGAAGGATGAT	1.56	1.31	0.144	0.781	0.086	3.41	4.98	4.59	2.05	3.65
CCTACTGGGCCAAGAAGGTCATTGATGCCGATAA	1.94	2.35	0.897	2.47	-0.675	3.5	2.17	2.94	0.664	1.87
TCTTGTCGATCAACAGGAGGTTAAGAAAGATCGA	0.21	0.937	0.145	0.977	-0.356	1.11	-0.231	0.969	1.86	1.64
CGTCCAAGGTCATAGCAGGTCAGTGAAGACAGAT	7.63	7.02	3.65	5.58	0.842	5.85	5.23	5.24	2.03	4.17
ATGGAAAGGTCGAGGTGAGTATAGAGAAAGGGAA	4.15	3.47	0.547	2.81	0.956	4.69	3.21	4.02	1.44	2.83
TGAATGATGTTAAAGATCAGGGAACGTGGCGTCG	0.0753	0.0362	-0.207	-0.167	0.281	0.925	1.32	2.98	1.82	2.49
TGAATGAGGTTAAAGATCAAGGAACGTGGCGTCG	3.35	2.61	-0.438	1.96	0.0283	4.79	6.53	6.53	5.25	6.93
TCATATTGGTAAATGCTAGGTGAAAGTCCGATCT	0.86	0.817	0.679	0.796	0.681	0.861	0.033	1.9	3.55	2.76
ATCTCCAGGTAAAAGTTCAGTGAATCCCGAGGAT	1.06	1.58	1.65	1.15	0.946	3.5	5.76	6.62	6.15	7.28
GCGACTGGTGCAAAGCAGGTTACCATAAGGTTGG	-0.455	-0.431	-0.586	-0.35	-0.861	0.293	0.344	-0.0216	-0.591	-0.439
CCAACTAGGTCAAGAGGTCAAAGTCCGCTTCCCG	6.96	6.55	6.26	5.47	1.76	6.42	9.41	7.99	6.27	8.1
TATACAGGGTCAAAGGCAAGAGTACGAATGTCGA	6.51	6.12	2.15	4.62	2.67	5.97	7.76	6.96	4.69	6.75
CCTACTGGGCCAATGGTCATTGATTCCAATGCTC	-0.623	-0.68	-0.691	-0.531	-0.674	1.86	4.15	5.51	3.81	6.38
GCTGCTAGGTCAACTGATGGTCGGCTAAAGCTCG	3.88	3.08	0.00529	1.89	-0.133	3.7	2.39	3.16	0.547	1.99
CGAACTAGGTCAAGGTCAAAGTCGGTTTGTGCCA	6.55	5.52	3.7	4.39	1.14	5.86	9.77	7.93	6.78	8.09

Sequence	PBM binding z-score [1]	PBM binding z-score [2]	PBM binding z-score [3]	PBM binding z-score [4]	PBM binding z-score [5]	PBM binding z-score [6]	PBM binding z-score [7]	PBM binding z-score [8]	PBM binding z-score [9]	PBM binding z-score [10]
GATACAGGGTCAAGGCCATAGTACGCGTATTGAT	6.45	4.12	0.059	3.75	0.018	5.51	6.08	5.45	2.63	4.43
TCAGACAGGTGCAGGTAACTCAGGTACGCAGTCG	0.317	0.617	-0.304	0.192	-0.936	0.506	0.493	1.31	2.88	2.35
CATACAGGGTCAGCTAGGCCAGCGTAGGGACGGC	4.29	2.94	-0.144	1.98	0.387	4.38	3.25	2.9	0.559	2.04
GATACAGGGTCAGCTAGAGCCCAGAGTATGGAAA	4.49	2.36	-0.499	2.18	-0.471	4.59	3.94	3.29	0.917	2.03
TTACCAAGGTGAGCTAAGGTCGTTGATCCAACTC	3.04	1.56	-0.466	0.977	-1.12	1.66	0.5	1.42	0.431	0.771
TCTTGTAGACCAGCAGGTTAAGAAAGCTGGCCAA	0.124	0.0452	-0.542	0.0973	-0.717	0.558	-0.5	1.27	2.61	1.96
GCGTATAGGTAATACAAGGTGAAAGTCCGATTGT	1.84	2.57	0.196	0.896	-0.616	1.37	0.763	0.855	0.307	0.925
TCTCGGAGGACATGAAAGGTCAGAGCTCGACATC	2.65	3.67	2.92	3.09	-0.221	3.34	1	2.68	2.8	2.61
CCTACTGGGCCATTCAGTGGTCATTGATCATATG	-0.271	-0.187	-0.281	-0.498	-0.602	0.355	0.304	0.661	-0.571	0.191
TCTAGTTGGTCAAAGGTCACAGACTCGAAATGCG	6.15	6.04	3.48	5.55	1.44	6.87	11.5	10	10.8	11.2
CCTAGTTGGTGAAGGTCACACACGCTATAGGTAC	2.89	3.37	1.45	3.42	0.755	3.66	2.32	3.03	1.1	1.97
ATATGTAGGTTACATCCGGGTCACTCAGGCTATG	2.08	3.86	1.09	2.75	0.682	4.31	6.07	5.17	2.68	4.31
TCATATAGGTAAATGCTATGTGAAAGTCCGATCT	0.801	0.648	0.000605	0.522	-0.0167	1.13	1	2.16	3.62	3.03
TCCTATAGGTAATACAGGTGAAAGTCGGCATCTA	0.774	0.986	-0.00145	0.839	0.103	1.84	0.918	1.91	3.2	2.41
CCGAGTGGGGCATAAGGTTACCATAAGCCAGCCC	0.498	1.86	-0.512	0.83	-1.04	2.05	2.19	3.09	1.06	2.66
CATGCAGGGTCAGCTAGGCCAGAGTAGGGACGGC	4.4	2.77	-0.597	2.03	-0.151	4.36	2.66	3.1	0.694	1.84
AGTCAAAGTTCAATAGGTAACGTAAGATTCAGCT	5.27	5.09	3.45	3.08	1.59	4.37	5.82	5.74	2.88	4.97
TCTCGGAGGACACGAAGATCAGAGCTTTCCAGAG	0.203	-0.201	-0.688	-0.685	-1.08	0.0727	0.181	0.96	2.25	1.67
CCGAGTAGGTTATGGGGCATCCAGGCAACGGTGA	0.103	0.375	-0.312	0.332	-0.509	2.36	3.95	4.52	1.97	4.17
CAAACTAGATCAAGGTCAAAGTCGGTTTGTGCCA	4.53	4.46	3.64	3.65	0.973	4.54	3.63	3.99	1.31	2.91
AGAATGAGGTTACCAAAGATCAGGGATACGCTTG	1.93	5.68	0.0211	2.95	0.0562	3.28	2.84	2.6	1.03	1.77
TCGAGTAGGTTACCAAAGGGGCATTCAGCTTTCT	0.363	3.05	-0.577	1.61	-0.557	1.41	0.576	1.33	0.963	1.22
